Inconclusive results are not listed. Values without a mark were called inactive. Calls of active or inactive are those of the source. Calls follow the shape of the dose curve; as a rule, active = well fitted inhibition curve with a large enough effect; inconclusive = small, poorly fitted or top-dose-only effect; inactive = no such curve, though single readings can be large or run the other way.
Biological target: Coelenterazine h 2-monooxygenase (Renilla reniformis) (UniProt P27652)
Assay: qHTS Assay for Inhibitors of Sea Pansy Luciferase from the GSK Published Protein Kinase Inhibitor Set
Details: purified Renilla luciferase, luminescence; series mostly up to 57.5 µM; activity change, negative = inhibition: at the top concentration
Outline: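 Purified R. reniformis luciferase (1 nM final) with 5 uM coelenterazine h in 50 mM Tris acetate pH 7.5, 100 uM NaCl, 0.01% Tween-20, 0.05% BSA. A titration, about 60 uM to 300 pM; luminescence read after about 2 min.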
Potency is read from the fitted curve at half-maximal effect.

Sequence of Coelenterazine h 2-monooxygenase (Renilla reniformis) (P27652 whole entry, looked up): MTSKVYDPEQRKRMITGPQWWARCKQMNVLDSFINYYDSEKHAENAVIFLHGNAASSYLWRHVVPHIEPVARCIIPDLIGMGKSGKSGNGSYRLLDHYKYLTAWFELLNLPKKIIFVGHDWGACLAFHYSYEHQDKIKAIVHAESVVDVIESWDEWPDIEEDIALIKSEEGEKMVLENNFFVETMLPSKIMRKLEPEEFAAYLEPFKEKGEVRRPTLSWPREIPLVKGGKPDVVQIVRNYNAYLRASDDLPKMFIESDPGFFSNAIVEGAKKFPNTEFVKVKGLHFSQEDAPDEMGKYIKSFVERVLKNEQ

Structure (SMILES) | activity change, negative = inhibition [%] | Potency
Clc1ccc(CNc2nccc(-c3cnn4ncccc34)n2)cc1 | 37.5 | 
COc1cc(Nc2ncc(-c3ccccc3)o2)cc(OC)c1 | 12.4 | 
CS(=O)(=O)CCNCc1nc(-c2ccc3ncnc(Nc4ccc(F)c(Cl)c4)c3c2)cs1 | 18.1 | 
OCCCNc1nccc(-c2c(-c3ccc(F)cc3)nn3cc(C(F)(F)F)ccc23)n1 | 39.6 | 
c1ccc(Nc2ncc(-c3ccccc3)o2)cc1 | 5.69 | 
COc1cc(C=NNc2ncnc3c2cnn3-c2ccccc2)ccc1O | 34.5 | 
CCn1c(-c2nonc2N)nc2cncc(C(=O)N3CCC(N)C3)c21 (centres undefined) | 2.39 | 
c1ccc(COc2ccc(Nc3ncnc4ccc(-c5ccco5)cc34)cc2)cc1 | 22.2 | 
O=S1CCN(Cc2ccc(-c3ccc4ncnc(Nc5ccc(OCc6cccc(F)c6)c(Cl)c5)c4c3)o2)CC1 | 47.3 | 
COc1cc(C=NNc2ncnc3[nH]ncc23)ccc1O | 36.2 | 
CC1=C(C(=O)Nc2ccc3n[nH]c(C)c3c2)C(c2ccc(C(F)(F)F)cc2)CC(=O)N1 (centres undefined) | 32.4 | 
NC(=O)c1cccc(Nc2nccc(Nc3cccc4[nH]ncc34)n2)c1 | 18.3 | 
c1ccc(Oc2ccc(Nc3ncc(-c4ccccc4)o3)cc2)cc1 | 36.9 | 
c1cc(-c2cnn3nc(N4CCOCC4)ccc23)nc(NC2CC2)n1 | 24.1 | 
CS(=O)(=O)CCNCc1ccc(-c2ccc3ncnc(Nc4ccc(OCc5ccccc5)cc4)c3c2)o1 | 16.4 | 
NC(=O)c1ccc(Oc2nccc(-c3c(-c4ccc(F)cc4)ncn3C3CCNCC3)n2)cc1 | 32.1 | 
Nc1nccc(-c2c(-c3ccc(F)cc3)ncn2C2CCNCC2)n1 |  | inactive
COC(=O)c1sc(-n2cnc3cc(OC)c(OC)cc32)cc1OCc1ccccc1C(F)(F)F | 19.3 | 
CCOc1ccc2c(-c3ccnc(Nc4cccc(C(F)(F)F)c4)n3)cnn2n1 | 26.7 | 
CS(=O)(=O)CCNCc1ccc(-c2ccc3ncnc(Nc4ccc(OCc5cccc(F)c5)c(C(F)(F)F)c4)c3c2)o1 | 48.1 | 

Structure (SMILES) | activity change, negative = inhibition [%] | Potency
Nc1ccc(C#Cc2cncnc2Nc2ccc(OCc3cccc(F)c3)c(Cl)c2)cc1 | 12.3 | 
NC(=O)c1sc(-n2cnc3ccc(C(F)(F)F)cc32)cc1OCc1ccccc1Br | 20.1 | 
CC1=C(C(=O)Nc2ccc3[nH]ncc3c2)C(c2ccc(F)cc2)N=C(c2ccc(C(F)(F)F)nc2)N1 (centres undefined) | 32.8 | 
COc1cc2ncn(-c3cc(OCCc4ccccc4)c(C(N)=O)s3)c2cc1OC | 13.2 | 
CS(=O)(=O)CCNCc1ccoc1-c1ccc2ncnc(Nc3ccc(OCc4ccccc4)cc3)c2c1 | 39.4 | 
CN(C)c1ccc2[nH]c(O)c(C=Nc3ccc(S(N)(=O)=O)cc3)c2c1 |  | 5.8 µM (active)
O=C(Nc1n[nH]c2nc(-c3ccco3)c(Br)cc12)C1CC1 | 18.8 | 
O=C1NC(=O)C(c2cccc(Cl)c2)=C1Nc1ccc(Cl)c(C(=O)O)c1 | 30.4 | 
CNC(=O)c1cccc(C#Cc2cncnc2Nc2ccc(OCc3cccc(F)c3)c(Cl)c2)c1 | 4.44 | 
COC(=O)Nc1nc2ccc(S(=O)(=O)c3ccc(NC(=O)Nc4cc(C(F)(F)F)ccc4F)cc3)cc2[nH]1 | 16.9 | 
COc1cc2ncnc(Nc3ccc4c(cnn4Cc4ccccc4)c3)c2cc1OC | 9.63 | 
N#Cc1c(NC(=O)c2cccc3ccccc23)sc2c1CCCC2 | 9.19 | 
CN(c1ccc(NC(=O)Nc2c(Cl)cccc2Cl)cc1)c1ccnc(Nc2cccc(CS(C)(=O)=O)c2)n1 | 26.4 | 
COc1ccc(CNC(=O)c2ccc(-c3cc(-c4nnc(C)o4)ccc3C)cc2)cc1 | 31.4 | 
Cc1ccc(C(=O)NC(C)C)cc1-c1ccc(C(=O)NCC2CC2)cc1 | 26.6 | 
COC(=O)Nc1nc2ccc(Oc3cccc(NC(=O)Nc4cc(C(F)(F)F)ccc4F)c3)cc2[nH]1 | 40.9 | 
COC(=O)Nc1nc2ccc(Sc3ccc(NC(=O)Nc4cc(C(F)(F)F)ccc4F)cc3)cc2[nH]1 | 74.4 | 
Cc1ccc(C(=O)NC2CCCCC2)cc1-c1ccc(C(=O)NCC2CC2)cc1 | 8.65 | 
O=S(=O)(CCNCc1ccc(-c2ccc3ncnc(Nc4ccc(OCc5cccc(F)c5)c(Cl)c4)c3c2)o1)c1ccccc1 | 16.1 | 

Reference: PubChem BioAssay AID652015 (National Center for Advancing Translational Sciences (NCATS), 2013)
